Assay outcomes as filed in PubChem.
An excerpt weighted towards active compounds, which were near 7.3% of everything screened.
RORg inh = qHTS for inhibitors of ROR gamma transcriptional activity | Potency, µM (top dose mostly 53.6 µM), inactives show at the highest dose activity change, negative = inhibition, most hits filed as inhibitors | AID 2551, 2010 | Nuclear receptor ROR-gamma (Mus musculus), P51450 | hit rate 5.4% among 310,000 | Drosophila S2 Gal4-RORgamma UAS-luciferase reporter, 20 h; note: nearly all actives have a fitted effect of over 60% in size
Target sequence (P51450 whole entry, looked up, the tested form may be a part): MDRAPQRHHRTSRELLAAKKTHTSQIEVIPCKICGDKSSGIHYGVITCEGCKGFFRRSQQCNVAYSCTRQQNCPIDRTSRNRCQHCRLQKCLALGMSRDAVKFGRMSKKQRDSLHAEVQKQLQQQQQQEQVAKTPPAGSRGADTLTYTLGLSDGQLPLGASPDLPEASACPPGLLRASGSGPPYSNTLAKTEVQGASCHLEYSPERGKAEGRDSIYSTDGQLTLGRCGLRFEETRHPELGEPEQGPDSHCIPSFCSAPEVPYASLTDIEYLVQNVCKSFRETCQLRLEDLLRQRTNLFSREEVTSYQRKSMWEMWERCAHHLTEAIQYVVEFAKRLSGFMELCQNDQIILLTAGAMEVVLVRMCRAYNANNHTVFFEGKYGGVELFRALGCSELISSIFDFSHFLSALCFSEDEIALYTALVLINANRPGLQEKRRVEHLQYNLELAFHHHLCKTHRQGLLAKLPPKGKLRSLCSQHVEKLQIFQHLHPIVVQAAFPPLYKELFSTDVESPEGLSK
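Using a luciferase readout, inhibitors were identified by reduced reporter activity in Drosophila cells coexpressing a copper-inducible Gal4–ROR gamma fusion and UAS-driven Photinus luciferase, incubated 20 hr after 700 uM copper sulfate.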
Gal4-VP16 FLuc = VP16 counterscreen qHTS for inhibitors of ROR gamma transcriptional activity; Drosophila S2 Gal4-VP16 UAS-luciferase, luminescence, 20 h; Potency, µM (highest dose often 53.6 µM), for the others: at the highest dose activity, negative = inhibition, actives largely listed as inhibitors; hit rate 3.5% among 310,000; AID 2546, 2010;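 note: Gal4-VP16 expression switched on by copper sulfate through the metallothionein promoter; nearly all actives have a fitted effect of over 50% in size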
Tau fibril FP = qHTS for Inhibitors of Tau Fibril Formation, Fluorescence Polarization | K18 P301L tau heparin fibrillization, Alexa594 FP, 6 h | Potency, µM (highest dose often 57.7 µM), for inactives: at the top dose activity, negative = inhibition, most hits filed as inhibitors | hit rate 0.39% among 280,000 | AID 1468, 2008; note: nearly all actives have a fitted effect of over 55% in size
Target sequence (P10636 561-689 P618L limits assumed): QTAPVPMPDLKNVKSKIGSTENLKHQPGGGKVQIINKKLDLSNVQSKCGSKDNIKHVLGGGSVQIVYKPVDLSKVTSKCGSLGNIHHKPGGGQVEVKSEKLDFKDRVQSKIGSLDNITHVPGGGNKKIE
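FP of Alexa 594-tau after heparin (20 uM) induction. Substrate: human K18 P301L, 15 uM unlabeled, 0.24 uM labeled. Buffer 100 mM sodium acetate pH 7. 6 hr, 37 C.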
Tau fluor counter = Counterscreen qHTS for Inhibitors of Tau Fibril Formation, Fluorescence Polarization. AID 1463, 2008. hit rate 0.93% among 280,000. tau K18 P301L Alexa594 fluorescence, heparin fibrillization. Potency, µM (doses to about 57.7 µM), inactives show top-dose activity change, negative = decrease; note: nearly all actives have a fitted effect of over 55% in size
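Human K18 P301L tau (15 uM unlabeled plus 0.24 uM Alexa 594-labeled, final) in 100 mM sodium acetate pH 7 was mixed with compound and 20 uM heparin and incubated 6 hr at 37 C.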
Tau ThT inhib = qHTS for Inhibitors of Tau Fibril Formation, Thioflavin T Binding; Microtubule-associated protein tau (Homo sapiens), P10636; recombinant tau K18 P301L (four-repeat tau fragment), heparin-induced fibrillization, ThT fluorescence; Potency, µM (highest dose often 57.4 µM), for the others: at the top dose activity, negative = inhibition, most hits filed as inhibitors; hit rate 2.1% among 270,000; AID 1460, 2008; note: nearly all actives have a fitted effect of over 55% in size
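K18 P301L tau (15 uM + 0.24 uM Alexa 594-tagged), heparin 20 uM, NaOAc pH 7, 6 h 37 C; ThT 30 uM, 1 h RT, ex 450/em 510 nm.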
Active calls of the source: *; ? = inconclusive; . = no result given; ! = not confirmed by another sample; [ ] = remark or other dose. Calls come from the whole dose curve; as a rule, active = well fitted curve in the direction sought with a large enough effect; inconclusive = small, poorly fitted or top-dose-only effect, or another doubt; inactive = no such curve, though single readings can be large; an effect the other way counts as inactive or inconclusive. % is set by controls: 0 for no effect and ±100 for the full control effect; potency is the fitted concentration of half-maximal effect.

SMILES	RORg inh	Gal4-VP16 FLuc	Tau fibril FP	Tau fluor counter	Tau ThT inhib
O=C(Nc1ccccc1)c1nnsc1S(=O)c1ccc(Cl)cc1 (centres undefined)	16µM*	4.5µM*	-9%	3%	-12%
CCc1ccccc1NC(=S)N(CCOC)C(C)c1ccco1 (centres undefined)	13µM*	-5%	-3%	15%	17%
NNc1nc(-c2ccccc2)c2cc(Cl)ccc2n1	13µM*	-24%	11%	-17%	?
O=C(O)c1ccc(CN2C(=O)c3cccc4c([N+](=O)[O-])ccc(c34)C2=O)cc1	?	7.1µM*	.	.	.
CCOCCc1nnc(NC(=O)C2CC(=O)N(c3ccc(OCC)cc3)C2)s1 (centres undefined)	34%	-3%	.	.	.
C=CCNC(=S)NNC(=O)COc1ccc(Br)cc1	5µM*	3.5µM*	4%	-11%	-13%
CCCOC(=O)c1ccc(Oc2c(-c3ccc(OC)cc3O)n[nH]c2C)cc1	7.1µM*	?	?	10µM*[quencher]	-6%
NC(=O)c1ncn([C@@H]2O[C@H](CO)[C@@H](O)[C@H]2O)c1N	-11%	2%	.	.	.
Cc1cc(NC(=O)c2ccccc2F)on1	-21%	-8%	4%	0%	-7%
CCN(CC)c1ccc(C(=O)N/N=C(\C)c2ccc(O)cc2)cc1	-33%	-6%	1%	-15%	?
COc1cnc(-c2ccccn2)nc1N(C)C	18µM*	?	-11%	-2%	?
COc1cc(Br)cc(CN2CCN(C/C=C/c3ccccc3)CC2)c1O	10%	-1%	?	-14%	-18%
C=C(C)COc1ccc(-c2[nH]ncc2-c2ccc(OC)cc2)c(O)c1	11µM*	?	?	11µM*[quencher]	-15%
C=CCNC(=S)NCC1COc2ccccc2O1 (centres undefined)	11µM*	-23%	2%	-13%	-18%
COc1ccccc1N1CCN(C(=O)c2ccc(Nc3nc4ccccc4n4nnnc34)cc2)CC1	.	.	1%	?	-16%
O=C(NC(=S)Nc1cc([N+](=O)[O-])ccc1O)c1cccnc1	2µM*	13µM*	4%	0%	?
COC(=O)c1ccc(N=Nc2ccccc2)cc1	-19%	-10%	-1%	-10%	14µM*
Cc1nn(CCCC(=O)Nc2cc(Oc3ccc(F)cc3)cc([N+](=O)[O-])c2)c(C)c1[N+](=O)[O-]	?	10µM*	9%	1%	-1%
N#Cc1ccc(CN2CCCC3(CCN(C(=O)c4cnccn4)CC3)C2)cc1	0%	-11%	.	.	.
CCCC(=O)O[C@]1(C(=O)CCl)[C@H](C)C[C@@H]2[C@H]3CCC4=CC(=O)C=C[C@]4(C)[C@@]3(F)C(=O)C[C@@]21C	10µM*	4%	.	.	.
CN(C)c1ccc(-n2cccc2/C=C/[N+](=O)[O-])cc1	11µM*	-6%[10 µM]	-2%	?	?
O=C(c1sc2ccccc2c1Cl)N1CCN(CCc2ccccn2)CC1	-14%	-12%	.	.	.
O=C(C#Cc1ccccc1)c1cccc([N+](=O)[O-])c1	5.6µM*	6.3µM*	-9%	?	?
CCCc1nnc(NC(=S)Nc2ccccc2)s1	0.63µM*	0.63µM*	0%	-1%	-2%
Cc1ccccc1Cn1cccc1/C=C1/C(=N)N2C=CSC2=NC1=O	?	?	?	-21%	-10%
SMILES	RORg inh	Gal4-VP16 FLuc	Tau fibril FP	Tau fluor counter	Tau ThT inhib
COC(=O)CCC(=O)Nc1ccc(N=Nc2ccccc2)cc1	35%	5%	-11%	?	11µM*
N#Cc1c(C(F)(F)F)cc(-c2cccs2)nc1SCC(=O)Nc1ccccc1F	.	.	-14%	4%	?
CC[C@H](C)[C@H](NC(=O)[C@H](C)NC(=O)[C@@H](N)C(C)C)C(=O)N[C@H](C(=O)N[C@H](C(=O)N[C@@H](CC(C)C)C(=O)N[C@H](C(=O)N[C@@H](CCCCN)C(=O)O)C(C)C)C(C)C)[C@@H](C)O	0%	-11%	.	.	.
COc1cc(NC(=O)C(Cc2ccccc2)NS(=O)(=O)c2cccc3nsnc23)cc(OC)c1 (centres undefined)	.	.	-4%	?	-9%
COc1cc(NC(=O)c2ccc(F)cc2)ccc1NC(=O)c1cc2ccccc2o1	4%	2%	.	.	.
CCn1c(=N)c(C(=O)NC2CCCCC2)cc2c(=O)n3cc(C)ccc3nc21	.	.	-2%	-8%	-9%
COc1ccc(-n2c(=O)cc(N3CCc4ccccc43)[nH]c2=O)cc1	15%	-3%	-12%	-7%	-6%
CC(Nc1oc(-c2ccc(COc3ccccc3)o2)nc1C#N)c1ccccc1 (centres undefined)	.	.	-10%	?	2%
CC(C)c1ccc(OCc2ccc(C(=O)O)o2)cc1	2.8µM*	?	4%	12%	-5%
Cc1nc(CS(=O)(=O)c2ccc(Cl)cc2)cc(Sc2ccc(Cl)cc2)n1	?	11µM*	-2%	-17%	-1%
COc1ccc(-c2nnc(NC(=O)c3ccccc3C)o2)cc1	0.63µM*	0.79µM*	5%	9%	-5%
O=C(CNc1ccc2c(c1)OCO2)N/N=C\c1cn(Cc2ccc(F)cc2)c2ccccc12	?	10µM*	11%	?	?
O=C(Nc1nnc(C2CC2)s1)C1Cc2ccccc2CN1S(=O)(=O)c1cccs1 (centres undefined)	1.4µM*	?	6%	-13%	-10%
CCCn1c(C(C)NC(C)=O)nc2ccccc21 (centres undefined)	-13%	-13%	1%	4%	-1%
Cc1nn(-c2ccccc2)c(Cl)c1/C=N/NC(N)=O	13%	10%	-4%	-4%	.
COC(=O)C1=Cc2cc(OC)cc([N+](=O)[O-])c2OC1N1CCOCC1 (centres undefined)	5%	3%	.	.	.
COc1ccc(-c2n[nH]c(C(F)(F)F)c2-c2cc3ccccc3o2)c(O)c1	-90%	?	-1%	?	18µM*
COc1ccc2[nH]cc(CCNc3ccnc(-c4ccccc4C)n3)c2c1	26%	-4%	.	.	.
